Each structure is given as a SMILES string. Unmarked numbers belong to inactive results.

The nature of this assay: S. cerevisiae growth modulation with rapamycin, primary screen, strain BY4716, OD600, 96 h (AID 1091). Further: test concentration not given here. The settings on record: higher = more signal, called active from +8 up or from −8 down.
For the compound `CCc1oc(CC[C@@H](CO)NC(=O)NCCn2cc(C3(O)CCCCC3)nn2)c(C(=O)OC)c1C(=O)OC`, the z-score is -0.874. Then `O=C1C2C=CC(C(O)c3c(F)cccc3Cl)N(Nc3ccccc3)C2C(=O)N1c1ccccc1` (stereo not given), with 0.395. The figure for `COc1ccc(C(=O)Nc2ccc(CN3C(=O)[C@@]4(O[C@@H](CCO)[C@H]([Si](C)(C)c5ccc(OC)cc5)[C@H]4C)c4ccccc43)cc2)cc1` is 0.495. The figure for `CC(C)c1ccc(NN2C(C(O)c3cc(C(F)(F)F)cc(C(F)(F)F)c3)C=CC3C(=O)N(c4ccccc4)C(=O)C32)cc1` (stereo not given) is 3.38; for `CC(=O)NCCCC[C@@H]1NC(=O)[C@@H]2C[C@H](C(=O)NCCCCCCNC(=O)CS)[C@H](c3cccc(OCCO)c3)N2C1=O` it is -0.0963. Turning to `O=C1c2ccccc2[C@@]2(Cc3ccccc3N(CCN3CCOCC3)C2=O)[C@H](c2ccc(CO)cc2)N1Cc1ccccc1`, the z-score was -1.78. The figure for `CCCCCN1CC=CC23O[C@@H]4/C=C\CCCOC(=O)C4[C@H]2C(=O)N(C(CO)C(C)C)[C@@H]3C1=O` (stereo not given in full) is -0.809; for `CN1C(=O)[C@]2(Cc3ccccc3)N=C(c3ccc(OCCCO)cc3)O[C@@H]2c2ccccc21` it is 2.26; for `COc1ccc(CCNC(=O)[C@@H]2c3ccccc3C(=O)N(C3Cc4ccccc4C3)[C@H]2c2ccc(CO)cc2)cc1` it is 0.332. Then `COc1cc2c(cc1OC)CN(C(=O)[C@H]1[C@@H]3C(=O)O[C@@H](c4ccccc4)[C@@H](c4ccccc4)N3[C@@H](c3ccc(O)cc3)[C@]13C(=O)Nc1ccc(C#CC4=CCCCC4)cc13)CC2`, with 0.563.

Consider `CCCC=C(CCC)[C@@H](NS(=O)(=O)c1cccs1)c1ccc(C(=O)OC)cc1`, for which the z-score was 0.602. Then `C[C@@]1([C@@H](NC(=O)c2ccccc2)c2ccc(-c3ccccc3)cc2)C[C@H]1C1CCCCC1`, with 0.32. For the compound `C=CCC(OC(C)=O)[C@@H]1[C@@H](N(Cc2ccc(-c3cccc(C(F)(F)F)c3)o2)C(=O)Cc2ccc(F)cc2)c2cc(OCCCO)ccc2N1C(=O)Cc1ccc(OC)cc1` (stereo not given in full), the z-score is -0.982. Then `COC(=O)c1c(CC[C@@H](CO)NC(=O)N[C@@H](C)Cn2cc(C3(O)CCCCC3)nn2)oc(C(C)=O)c1C(=O)OC`, with 0.107; and `C=CCC(OC(C)=O)[C@@H]1[C@@H](N(Cc2ccc(-c3cccc(C(F)(F)F)c3)o2)C(=O)c2ccc(-c3ccccc3)cc2)c2cc(OCCCO)ccc2N1C(=O)c1ccc(-c2ccccc2)cc1` (stereo not given in full), with 0.8.

Consider `COCCOC(=O)N1C(=O)[C@@]2(c3cc(C#Cc4ccc(OC)cc4)ccc31)[C@H](C(N)=O)[C@H]1C(=O)O[C@H](c3ccccc3)[C@H](c3ccccc3)N1[C@@H]2c1ccccc1OCCO`, for which the z-score is 3.72.

`CCN(CC)c1ccc(N2CC=CC34O[C@@H]5/C=C\CCCOC(=O)C5[C@H]3C(=O)N(CCO)[C@@H]4C2=O)cc1` (stereo not given in full): the z-score was 0.0541. Then `CC(C)N1C(=O)[C@@]2(Cc3ccccc31)c1ccccc1C(=O)N(C1CCCCC1)[C@H]2c1ccc(CO)cc1`, with -2.58. Then `CN(C)C(=O)[C@]1(Cc2ccccc2CN=[N+]=[N-])N=C(c2ccc(OCCCO)cc2)O[C@@H]1c1ccccc1CN=[N+]=[N-]`, with 4.49; and `O=C1c2ccccc2[C@](Cc2ccccc2I)(C(=O)NC2CC2)[C@H](c2ccc(CO)cc2)N1Cc1ccccc1`, with -1.15.

With `COCCOC(=O)N1C(=O)[C@@]2(c3cc(C#CC4(O)CCCCCC4)ccc31)[C@H](c1ccc(O)cc1)N1[C@H](c3ccccc3)[C@H](c3ccccc3)OC(=O)[C@H]1[C@@H]2C(=O)Nc1nc2ccccc2s1`, the z-score is 0.383. The figure for `C=CCOC(=O)[C@H]1[C@@H]2C(=O)O[C@@H](c3ccccc3)[C@@H](c3ccccc3)N2[C@@H](c2ccc(OCCOC(=O)[C@@H]3C[C@@H]4C(=O)N5CCC[C@H]5C(=O)N4[C@@H]3c3cccc(OCCO)c3)cc2)[C@]12C(=O)Nc1ccccc12` is 2.72; for `C#CCN(CC=C(C)C)[C@H](CO)c1ccccc1` it is -1.92; for `C=C[C@H](COC(C)=O)N(C(=O)OC(C)(C)C)S(=O)(=O)c1ccc(Br)cc1` it is 0.239. For the compound `COc1ccc(C(O)C2C=CC3C(=O)N(c4ccccc4)C(=O)C3N2Nc2ccccc2F)cc1OCc1ccccc1` (stereo not given), the z-score is 1. Then `CCOC(=O)C1=CCC(c2ccc(C)cc2)N(S(=O)(=O)c2ccc(C)cc2)C1` (stereo not given), with 2.26.

As for `COCC(=C=CC[C@H](O)c1ccccc1OCCO)C[C@H](O)c1cc(Cl)cc(Cl)c1O`, the z-score is -4.61.

As to `COCCOC(=O)N1C(=O)[C@@]2(c3cc(C#CC4=CCCCC4)ccc31)[C@H](C(=O)Nc1nc3ccccc3s1)[C@H]1C(=O)O[C@H](c3ccccc3)[C@H](c3ccccc3)N1[C@@H]2c1ccccc1OCCO`, the z-score was 3.25.

With `CC(C)C[C@@H]1NC(=O)[C@H]2C[C@@H](C(=O)NCCCCCCN)[C@@H](c3ccc(O)cc3)N2C1=O`, the z-score was -0.283. Then `COCCCNC(=O)[C@@]1(Cc2ccccc2)N=C(c2ccc(OCCCO)cc2)O[C@H]1c1ccccc1`, with -1.74; and `CN(C)C(=O)[C@]1(Cc2ccccc2N=[N+]=[N-])N=C(c2ccc(OCCCO)cc2)O[C@@H]1c1ccccc1`, with -0.195.

Take `CN1C(=O)C2C=CC(C(O)c3ccccc3)N(Nc3ccccc3)C2C1=O` (stereo not given): the z-score is 0.646. The figure for `CCOC(=O)C[C@H]1[C@H](OC(=O)Cc2ccc3c(c2)OCO3)[C@@H](NC(=O)c2ccc(-c3ccccc3)cc2)c2cc(OCCCO)ccc2N1C(=O)Cc1ccc(OC)cc1` is 0.105; for `O=C1c2ccccc2[C@](Cc2ccccc2I)(C(=O)NC2CC2)[C@H](c2ccc(CO)cc2)N1C1CCCCC1` it is 2.36. Then `C=CCOC(=O)[C@@H]1[C@H]2C(=O)O[C@H](c3ccccc3)[C@H](c3ccccc3)N2[C@H](c2ccc(OCCOC(=O)[C@@H]3C[C@@H]4C(=O)N5CCC[C@H]5C(=O)N4[C@@H]3c3ccc(O)cc3)cc2)[C@@]12C(=O)Nc1ccc(I)cc12`, with 2.09.

(Values after PubChem BioAssay.)
